A word on the AC50: it is the midpoint of the concentration-response curve, whichever way the signal moves.

Assay [1] can be described thus: ATG_GRE_CIS: Attagene CIS-FACTORIAL HepG2 Assay for human Glucocorticoid Response Elements (GRE) (AID 2282947). Particulars: HepG2 GRE cis-reporter, Attagene multiplex mRNA; actives raise or lower the signal. The procedure, abridged:
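Endogenous transcription factor activity is read through cis-element reporter constructs transiently transfected into HepG2 cells. After 24 h treatment, labelled RT-PCR products are resolved by capillary electrophoresis; DMSO sets baseline for bidirectional curve fitting.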

A short description of assay [2]: ATG_ISRE_CIS: Attagene CIS-FACTORIAL HepG2 Assay for human Interferon Regulatory Factor 1 (IRF1) binding to an Interferon-Stimulated Response Element (ISRE) (AID 2282948). Particulars: HepG2 ISRE cis-reporter (Attagene), mRNA transcription readout; actives raise or lower the signal. In outline: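 HepG2 cells transiently transfected with multiplexed cis-promoter reporter units; after 24 h compound exposure, reporter mRNA quantified by RT-PCR, FAM labelling, HpaI digestion and capillary electrophoresis. Bidirectional fit versus DMSO baseline.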

A short description of assay [3]: ATG_M_32_CIS: Attagene CIS-FACTORIAL HepG2 Assay for M32 Transcription Factor (Internal Marker) (AID 2282949).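 Note: background control marker of the multiplexed CIS panel rather than a real target.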 Particulars: HepG2 Attagene cis-factorial M32 reporter, mRNA; actives raise or lower the signal. The procedure, abridged: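 Internal background marker read-out: RT-PCR/capillary electrophoresis fluorescence of reporter transcripts from transiently transfected HepG2 cells after 24 h chemical exposure. Activity fitted bidirectionally relative to DMSO negative control.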

Assay [4] in a line: ATG_M_06_CIS: Attagene CIS-FACTORIAL HepG2 Assay for M06 Transcription Factor (Internal Marker) (AID 2282950). Particulars: HepG2 Attagene CIS-FACTORIAL M06 internal marker reporter; actives raise or lower the signal. The procedure, abridged: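 Read-out is fluorescence of labelled reporter cDNA fragments resolved by capillary electrophoresis after RT-PCR. Cells: HepG2 carrying transfected cis-promoter reporter units, treated 24 h. Gain or loss of signal fitted relative to DMSO.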

Assay [5] deals with Hypoxia-inducible factor 1-alpha (Homo sapiens) (UniProt Q16665). As to the kind of experiment: ATG_HIF1a_CIS: Attagene CIS-FACTORIAL HepG2 Assay for human Hypoxia Inducible Factor 1 (HIF1A) (AID 2282951). Particulars: HepG2 Attagene cis-factorial HIF1a reporter transcription; actives raise or lower the signal. The procedure, abridged:
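HepG2 cells transiently transfected with multiple cis-regulated reporter transcription units measure endogenous transcription factor activity. After 24 h exposure, reporter mRNA is quantified by RT-PCR with 6-FAM labelling, HpaI digestion and capillary electrophoresis. Bidirectional fitting against DMSO.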

For assay [6], the target named is Hepatocyte nuclear factor 6 (Homo sapiens) (UniProt Q9UBC0). In words: ATG_HNF6_CIS: Attagene CIS-FACTORIAL HepG2 Assay for human Hepatocyte Nuclear Factor 6 (HNF6) (AID 2282952). Particulars: HepG2 Attagene cis-factorial HNF6 reporter transcription; actives raise or lower the signal. In outline:
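Cells are HepG2 carrying transiently transfected cis-promoter reporter units. Treatment lasts 24 h, after which reporter transcripts are reverse-transcribed, amplified, FAM-labelled and sized by capillary electrophoresis. DMSO serves as baseline.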

In assay [7] the target is Heat shock factor protein 1 (Homo sapiens) (UniProt Q00613). As to the kind of experiment: ATG_HSE_CIS: Attagene CIS-FACTORIAL HepG2 Assay for human Heat Shock Transcription Factor 1 (HSE) (AID 2282953). Particulars: HepG2 HSE cis-reporter, Attagene RNA transcription; actives raise or lower the signal. The procedure, abridged: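 HepG2, transient MRTU transfection, cis-promoter reporters (endogenous TF activity). 24 h compound. RNA → oligo(dT) RT → PCR → 6-FAM primer extension → HpaI cut → CE. Bidirectional fit vs DMSO.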
Chain of Heat shock factor protein 1 (Homo sapiens) (Q00613 whole entry, looked up): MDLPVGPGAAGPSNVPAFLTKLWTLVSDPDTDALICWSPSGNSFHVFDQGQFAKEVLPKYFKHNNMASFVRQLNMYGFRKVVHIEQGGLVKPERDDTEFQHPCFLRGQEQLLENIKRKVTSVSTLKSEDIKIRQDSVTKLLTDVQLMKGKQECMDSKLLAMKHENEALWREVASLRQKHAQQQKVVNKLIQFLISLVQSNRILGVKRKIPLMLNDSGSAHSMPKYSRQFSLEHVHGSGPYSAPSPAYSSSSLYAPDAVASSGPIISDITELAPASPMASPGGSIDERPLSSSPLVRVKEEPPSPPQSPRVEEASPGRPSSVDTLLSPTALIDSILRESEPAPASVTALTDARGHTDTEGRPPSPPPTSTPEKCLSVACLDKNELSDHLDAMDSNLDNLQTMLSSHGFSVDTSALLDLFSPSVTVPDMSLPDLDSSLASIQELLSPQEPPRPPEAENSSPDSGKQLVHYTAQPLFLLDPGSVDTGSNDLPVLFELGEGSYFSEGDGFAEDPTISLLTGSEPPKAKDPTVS

A short description of assay [8]: ATG_MRE_CIS: Attagene CIS-FACTORIAL HepG2 Assay for human Metal Responsive Element (MRE) (AID 2282954). Particulars: HepG2 MRE cis-reporter transcription, Attagene multiplex; actives raise or lower the signal. In outline:
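Fluorescent reporter fragments separated by capillary electrophoresis give mRNA induction for the MRE unit after 24 h treatment of transfected HepG2 cells. Endogenous transcription-factor activity is read; DMSO serves as negative control and baseline.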

A short description of assay [9]: ATG_PBREM_CIS: Attagene CIS-FACTORIAL HepG2 Assay for human Phenobarbital-responsive Enhancer Module (PBREM) (AID 2282955). Particulars: HepG2 PBREM cis-reporter, Attagene multiplexed transcription; actives raise or lower the signal. The procedure, abridged: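 HepG2 cells transiently transfected with multiple cis-regulated reporter units measure endogenous transcription factor activity; 24 h compound exposure. Reporter mRNA quantified by RT-PCR, fluorescent labelling, HpaI digestion and capillary electrophoresis; bidirectional fit versus DMSO.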

Assay [10] deals with Paired box protein Pax-6 (Homo sapiens) (UniProt P26367). As to the kind of experiment: ATG_Pax6_CIS: Attagene CIS-FACTORIAL HepG2 Assay for human Paired Box 6 (PAX6) (AID 2282956). Particulars: HepG2 CIS-FACTORIAL PAX6 reporter transcription, RNA readout; actives raise or lower the signal. The procedure, abridged:
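HepG2 cells transiently transfected with multiplexed cis-promoter reporter units (endogenous TF activity) were dosed for 24 h. Reporter mRNA was quantified by RT-PCR, 6-FAM labeling, HpaI digestion and capillary electrophoresis; bidirectional fitting versus DMSO baseline.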

Calls of active or inactive are those of the source. Rule for the calls: active = hit-call score of the fitted dose curve at least 0.9, where 1 is the maximum; inactive = score below 0.9.

Chain of Hepatocyte nuclear factor 6 (Homo sapiens) (Q9UBC0 whole entry, looked up): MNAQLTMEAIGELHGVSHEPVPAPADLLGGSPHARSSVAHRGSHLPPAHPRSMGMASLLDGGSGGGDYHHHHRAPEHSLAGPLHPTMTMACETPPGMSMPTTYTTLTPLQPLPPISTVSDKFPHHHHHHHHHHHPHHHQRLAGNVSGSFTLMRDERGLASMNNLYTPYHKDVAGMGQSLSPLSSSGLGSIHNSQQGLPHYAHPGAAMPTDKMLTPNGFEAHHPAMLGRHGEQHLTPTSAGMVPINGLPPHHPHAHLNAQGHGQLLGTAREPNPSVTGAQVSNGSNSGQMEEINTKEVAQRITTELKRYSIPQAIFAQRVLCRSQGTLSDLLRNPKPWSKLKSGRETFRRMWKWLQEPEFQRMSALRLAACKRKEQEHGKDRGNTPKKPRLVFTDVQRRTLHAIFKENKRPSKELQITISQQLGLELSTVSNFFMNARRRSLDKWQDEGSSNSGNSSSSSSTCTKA
Chain of Paired box protein Pax-6 (Homo sapiens) (P26367 whole entry, looked up): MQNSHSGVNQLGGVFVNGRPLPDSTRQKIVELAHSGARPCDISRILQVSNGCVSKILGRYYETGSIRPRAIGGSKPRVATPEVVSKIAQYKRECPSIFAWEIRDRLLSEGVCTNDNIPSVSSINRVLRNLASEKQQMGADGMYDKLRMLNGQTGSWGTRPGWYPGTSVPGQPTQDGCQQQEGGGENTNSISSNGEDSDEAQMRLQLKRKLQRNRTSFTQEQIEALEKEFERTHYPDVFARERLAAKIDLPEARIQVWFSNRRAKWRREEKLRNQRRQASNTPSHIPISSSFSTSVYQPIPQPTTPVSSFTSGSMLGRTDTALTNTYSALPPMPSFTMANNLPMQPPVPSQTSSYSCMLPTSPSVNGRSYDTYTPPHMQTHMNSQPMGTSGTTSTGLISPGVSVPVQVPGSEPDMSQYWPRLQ
Chain of Hypoxia-inducible factor 1-alpha (Homo sapiens) (Q16665 whole entry, looked up): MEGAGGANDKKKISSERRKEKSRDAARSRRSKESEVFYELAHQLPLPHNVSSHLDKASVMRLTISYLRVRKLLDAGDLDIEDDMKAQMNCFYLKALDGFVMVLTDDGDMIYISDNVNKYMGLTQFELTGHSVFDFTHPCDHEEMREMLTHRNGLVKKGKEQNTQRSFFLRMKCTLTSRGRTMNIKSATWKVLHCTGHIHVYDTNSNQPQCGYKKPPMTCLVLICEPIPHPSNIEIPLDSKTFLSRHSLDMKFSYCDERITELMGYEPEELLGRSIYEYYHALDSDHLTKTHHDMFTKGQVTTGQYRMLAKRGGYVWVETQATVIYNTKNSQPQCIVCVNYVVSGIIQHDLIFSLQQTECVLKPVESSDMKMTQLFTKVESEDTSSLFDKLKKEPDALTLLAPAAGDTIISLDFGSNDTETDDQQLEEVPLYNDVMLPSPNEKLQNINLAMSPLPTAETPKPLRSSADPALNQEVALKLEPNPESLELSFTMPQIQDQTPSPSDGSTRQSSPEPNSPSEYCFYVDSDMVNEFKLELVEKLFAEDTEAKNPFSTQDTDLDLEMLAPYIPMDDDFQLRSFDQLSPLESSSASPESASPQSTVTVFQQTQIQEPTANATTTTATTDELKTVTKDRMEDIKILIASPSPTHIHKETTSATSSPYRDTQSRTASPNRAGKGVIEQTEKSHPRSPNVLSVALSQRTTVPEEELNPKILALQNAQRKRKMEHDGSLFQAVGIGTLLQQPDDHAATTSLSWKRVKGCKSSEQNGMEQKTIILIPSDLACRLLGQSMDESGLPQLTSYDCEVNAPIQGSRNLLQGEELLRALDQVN

As for `CCCCSP(=O)(SCCCC)SCCCC`, the AC50 was 50 µM (active) in assay [1]; 58.6 µM (active) in assay [2]; 77.9 µM (active) in [3]; 23.4 µM (active) in [8]; 50 µM (active) in [9]. The outcome in [4], in [5], in assay [6], in [7] and in assay [10] was inactive.

Regarding `CCCOCC(=Nc1ccc(Cl)cc1C(F)(F)F)n1ccnc1`, the result in [1], in assay [2], in [3], in assay [4], in assay [5] and in [6] was inactive. Further, the outcome in assay [7], in [8], in assay [9] and in assay [10] was inactive.

Consider `COc1cccc(C(=O)NN(C(=O)c2cc(C)cc(C)c2)C(C)(C)C)c1C`, for which the call in assay [2], in assay [3], in assay [4], in assay [5], in [6] and in [7] was inactive. In addition, the result in [8] and in assay [10] was inactive. Moreover, in assay [9], the AC50 was 3.46 µM (active).

As to `CN1COCN(Cc2cnc(Cl)s2)C1=N[N+](=O)[O-]`, the outcome in assay [1], in [2], in [3], in [4], in [5] and in assay [6] was inactive. Moreover, the call in [7], in assay [8] and in assay [10] was inactive.

Take `S=C1NCCN1`: the compound was called inactive in assay [2], in assay [3], in assay [4], in assay [5], in assay [6] and in [7]. Also, the compound was classed as inactive in assay [8] and in [10].

In the case of `CCC(=O)Nc1ccc(Cl)c(Cl)c1`, the compound was called inactive in assay [2], in [3], in assay [4], in assay [5], in [6] and in assay [7]. In addition, the result in assay [8], in assay [9] and in assay [10] was inactive.

For `Cc1nn(-c2cc(NS(C)(=O)=O)c(Cl)cc2Cl)c(=O)n1C(F)F`, the outcome in assay [2], in assay [3], in assay [4], in assay [5], in assay [6] and in assay [7] was inactive. Besides, the outcome in assay [8] and in assay [10] was inactive.

Consider `CCOP(=O)(OCC)Oc1cc(C)nc(C(C)C)n1`, for which the compound was classed as inactive in [1], in [2], in assay [3], in assay [4], in assay [5] and in assay [6]. Further, the compound was classed as inactive in assay [7], in assay [8] and in assay [10].

On to `CN(C)[C@@H]1C(=O)C(C(N)=O)=C(O)[C@@]2(O)C(=O)C3=C(O)c4c(O)cccc4[C@@](C)(O)[C@H]3[C@H](O)[C@@H]12`, for which the compound was classed as inactive in assay [2], in assay [3], in [4], in [6], in assay [7] and in [8]. Further, the result in [10] was inactive.

Regarding `CON=C(C(=O)OC)c1ccccc1CON=C(C)c1cccc(C(F)(F)F)c1`, the AC50 is 12.6 µM (active) in [2], 24.1 µM (active) in assay [7] and 68.9 µM (active) in assay [8]. Moreover, the call in [3], in [4], in assay [5], in assay [6], in assay [9] and in assay [10] was inactive.

`O=c1ccc(=O)[nH][nH]1`: the result in assay [2], in assay [3], in assay [4], in [5], in [6] and in [7] was inactive. For the same compound, the call in assay [8] and in assay [10] was inactive.

Turning to `CCc1cccc(C)c1N(C(=O)CCl)C(C)COC` (configuration not stated), the compound was classed as inactive in assay [2], in [3], in [4], in assay [5], in assay [6] and in [7]. Besides, the result in assay [8] and in assay [10] was inactive. For the same compound, in [9], the AC50 was 7.5 µM (active).

With `Cc1ccn2nc(S(=O)(=O)Nc3c(F)cccc3F)nc2n1`, the compound was classed as inactive in assay [2], in [3], in assay [4], in [5], in assay [6] and in assay [7]. For the same compound, the compound was called inactive in assay [8], in assay [9] and in assay [10].

Regarding `CCCSP(=O)(OCC)Oc1ccc(Br)cc1Cl` (configuration not stated), the compound was called inactive in assay [2], in assay [3], in assay [4], in assay [5], in assay [6] and in [7]. Moreover, the compound was called inactive in assay [8], in assay [9] and in assay [10].

Turning to `CC[C@H](C)[C@H]1O[C@]2(C=C[C@@H]1C)C[C@@H]1C[C@@H](C/C=C(\C)[C@@H](O[C@H]3C[C@H](OC)[C@@H](O[C@H]4C[C@H](OC)[C@@H](NC)[C@H](C)O4)[C@H](C)O3)[C@@H](C)/C=C/C=C3\CO[C@@H]4[C@H](O)C(C)=C[C@@H](C(=O)O1)[C@]34O)O2`, the call in assay [2], in [3], in assay [4], in assay [5], in [6] and in assay [8] was inactive. In addition, the result in assay [9] and in [10] was inactive.

In the case of `CNC(=O)ON=C(C)SC`, the outcome in assay [1], in assay [2], in [3], in assay [4], in [5] and in [6] was inactive. Also, the outcome in assay [7], in assay [8] and in assay [10] was inactive.

Take `CCOP(=O)(SC(C)CC)N1CCSC1=O` (configuration not stated): the compound was classed as inactive in [2], in assay [3], in assay [4], in [5], in assay [6] and in assay [7]. Further, the compound was called inactive in assay [8], in assay [9] and in assay [10].

As to `CNC(=O)ON=C(SC)C(=O)N(C)C`, the outcome in assay [2], in assay [3], in [4], in [5], in [6] and in assay [7] was inactive. The compound was classed as inactive in [8], in [9] and in [10].

Consider `CCOC(=O)COc1cc(-c2nn(C)c(OC(F)F)c2Cl)c(F)cc1Cl`, for which the result in assay [1], in assay [2], in assay [3], in [4], in [5] and in assay [6] was inactive. The outcome in [8], in [9] and in assay [10] was inactive.

(Values after PubChem BioAssay (EPA / NIEHS).)
